Structures are written as SMILES. Several values for one entry are separate records, joined by “and”; a condition that tells them apart may be missing. Equal values may be shown once. Compounds without any hit were thinned out: in the full panel of roughly 79,000, 15% have a hit. Values without a mark were called inactive. Activity calls are given as the source filed them. No stated cut-off is given here; in the data, active means growth inhibition above about 70%; inactive means the rest.

The nature of test [1]: NCI Yeast Anticancer Drug Screen. Data for the rad50 strain (AID 155).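 Further: 0% = growth of vehicle-only cultures of the same strain.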 As to conditions: S. cerevisiae rad50 strain growth inhibition; at 50.0 µM; active compounds read high. The procedure, abridged:
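Genetically altered yeast (DNA repair pathway); compound treatment; growth inhibition vs vehicle ctrl.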

The nature of test [2]: NCI Yeast Anticancer Drug Screen. Data for the mec2-1 strain (AID 157). As to conditions: S. cerevisiae mec2-1 strain, at 50.0 µM, active compounds read high. The procedure, abridged: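 Growth inhibition is read against vehicle-treated controls after compound exposure of the mec2-1 yeast strain, which is defective in DNA damage repair or cell cycle control.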
Test [3] is described as follows: NCI Yeast Anticancer Drug Screen. Data for the sgs1 mgt1 strain (AID 161).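 Further: 0% = growth of cultures given vehicle only.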 The note with it: S. cerevisiae sgs1 mgt1 strain, at 50.0 µM, active compounds read high. The procedure, abridged: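 Compounds are added to genetically altered yeast, and growth is compared with cultures given vehicle alone to give percent inhibition.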
A short description of test [4]: NCI Yeast Anticancer Drug Screen. Data for the cln2 rad14 strain (AID 165).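 Further: 0% = growth equal to vehicle treated cultures.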 The note with it: S. cerevisiae cln2 rad14 strain, at 50.0 µM, active compounds read high. An outline of the steps: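 Growth inhibition, relative to vehicle-treated controls, is the read-out. The test organism is a yeast strain with defined genetic alterations, cln2 rad14.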
The nature of test [5]: NCI Yeast Anticancer Drug Screen. Data for the bub3 strain (AID 167). As to conditions: S. cerevisiae bub3 mutant strain, at 50.0 µM, active compounds read high. An outline of the steps: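 Yeast carrying a defined mutation is treated with each compound, and growth is compared with that of vehicle-exposed cells to give inhibition.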
A short description of test [6]: NCI Yeast Anticancer Drug Screen. Data for the mlh1 rad18 strain (AID 175). As to conditions: S. cerevisiae mlh1 rad18 strain growth inhibition; at 50.0 µM; active compounds read high. The procedure, abridged: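 Cells of a genetically altered yeast strain, deficient in DNA damage repair, were treated with compound. Their growth was then compared with that of vehicle-treated cultures to give inhibition.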

Take `O=C(Cl)c1cc([N+](=O)[O-])cc([N+](=O)[O-])c1`: the growth inhibition in test [1] is 48.1%; in test [2], 26.1%; in test [3], 45.9%; in test [4], -10.2%; in test [5] it was -1.6%; in test [6] it was 46.6%.
In the case of `Cc1ccccc1[N+](=O)[O-]`, the growth inhibition in test [1] was 19.1%; in test [2] it was 13.6%; in test [3], 2.5%; in test [4] it was 9.45%; in test [5] it was -10.1%; in test [6], -3.3%.
Consider `O=N[O-].O=N[O-].[Co].[NH2-].[NH2-].[NH2-].[NH2-]`, for which the growth inhibition was 0.1% in test [1]; -11.5% in test [2]; -3.5% in test [3]; -14.3% in test [4]; 2.15% in test [5]; 26.9% in test [6].
Regarding `[CH3][Sn]([CH3])([CH3])[O]C(=O)C(O)c1ccccc1` (stereo not drawn), the growth inhibition was 11.6% in test [1]; -7.7% in test [2]; 5.1% in test [3]; 9.4% in test [4]; -0.05% in test [5]; -2.3% in test [6].
`CC[C@@]1(O)C(=O)OCc2c1c(Cl)c1n(c2=O)Cc2cc3ccccc3nc2-1`: the growth inhibition was -21.1% in test [1]; -23.9% in test [2]; -5.85% in test [3]; 17.7% in test [4]; -28.5% in test [5]; -70% in test [6].
Take `Cc1nc2cccc(F)c2c(=O)n1-c1nnc(C2CC2)s1`: the growth inhibition in test [1] was -28.6%; in test [2] it was -23.5%; in test [3], -20.2%; in test [4], 13.5%; in test [5], -41.2%; in test [6], -9.05%.
Regarding `O=C(O)COc1nc(Cl)c(Cl)cc1Cl`, the growth inhibition in test [1] is 3.3%; in test [2], 6%; in test [3], 12.5%; in test [4] it was -1.75%; in test [5], 15.6%; in test [6] it was 1.15%.
Take `COC1=C(OC)C23CCc4ccc(OC)c(O)c4C2(CCN3)CC1=O` (stereo not drawn): the growth inhibition was 7.5% in test [1]; -10.7% in test [2]; 25.2% in test [3]; 14.1% in test [4]; 1.6% in test [5]; -27.4% in test [6].
`NC(=NCCCC(NCc1ccccc1)C(=O)O)N[N+](=O)[O-]` (stereo not drawn): the growth inhibition in test [1] is 16.3%; in test [2] it was 17.6%; in test [3], 16.6%; in test [4] it was 16.9%; in test [5], 6.85%; in test [6] it was 16.1%.
For the compound `C=Cc1cc(OC)c2c(c1)c(=O)oc1c2cc(OC)c2c(O)ccc(C3OC(C(C)O)C(O)C3O)c21` (stereo not drawn), the growth inhibition in test [1] was 88% (active); in test [2], 91.7% (active); in test [3] it was 89.1% (active); in test [4], 90.2% (active); in test [5], 90% (active); in test [6] it was 89.3% (active).
On to `O=c1ccc(=O)[nH][nH]1`, for which the growth inhibition in test [1] is 6.25% and 36.3% and -4.05%; in test [2], 10.2% and 23.1% and -12.5%; in test [3], 5.6% and 7.25% and -6.05%; in test [4] it was 3.85% and 27.6% and -7.1%; in test [5], 1.65% and 30% and 26.9%; in test [6], 10.8% and 16.1% and 6.25%.
`Cc1ccc2[nH]cc(CCN(C)C)c2c1`: the growth inhibition in test [1] is 22.6%; in test [2], -16.5%; in test [3], 8.25%; in test [4], 7.65%; in test [5] it was 10.2%; in test [6], 19.6%.
Regarding `O=P(O)(O)c1ccccc1` (tested in a mixture with another compound), the growth inhibition in test [1] was -28.9%; in test [2], -6.45%; in test [3], -15.2%; in test [4] it was -35.1%; in test [5], -31.9%; in test [6], 2.7%.
Turning to `c1ccc(CN2C3CCCC2CC(c2ccccc2)C3)cc1` (stereo not drawn), the growth inhibition was 79.8% (active) in test [1]; 63.9% in test [2]; 80.3% (active) in test [3]; 71.8% (active) in test [4]; 65.7% in test [5]; 85.5% (active) in test [6].
Turning to `COc1cccc(C=C(C#N)C#N)c1`, the growth inhibition is 46.8% in test [1]; 23.8% in test [2]; 31.7% in test [3]; 26.4% in test [4]; 14.6% in test [5]; 33.4% in test [6].
Consider `O=c1[nH]c2ccccc2c(=O)n1-c1ccccc1`, for which the growth inhibition in test [1] is -8.1%; in test [2], -4.45%; in test [3] it was -1.05%; in test [4] it was -6.05%; in test [5], -2%; in test [6] it was -15.4%.
For the compound `CC[n+]1c(C)n(-c2ccccc2)c(=O)c2ccccc21`, the growth inhibition is -0.3% in test [1]; -6.85% in test [2]; 4.75% in test [3]; 18.2% in test [4]; -10.9% in test [5]; 6.25% in test [6].
As to `O=NN(O)c1ccccc1.O=NN(O)c1ccccc1.[Mn+2]`, the growth inhibition was 4.85% in test [1]; 0.15% in test [2]; 13.1% in test [3]; -46.5% in test [4]; -4.3% in test [5]; 3.85% in test [6].
For `ClCCN(CCCl)c1ccc(-c2csc(Cc3ccccc3)n2)cc1`, the growth inhibition was -2% in test [1]; -7.35% in test [2]; -2.7% in test [3]; -20% in test [4]; -4.3% in test [5]; -19.9% in test [6].
With `Cc1cc(C)n(-c2nc3ccccc3c(=O)n2-c2ccccc2)n1`, the growth inhibition in test [1] was -2.9%; in test [2] it was -2.75%; in test [3], -14.5%; in test [4], 0.4%; in test [5], -7.75%; in test [6], -16.9%.
For `NNC(=S)S`, the growth inhibition in test [1] is 27.9% and -11.3% and -7.8%; in test [2], 26.1% and -14.6% and -8.5%; in test [3] it was 6.1% and -1.65% and -21.6%; in test [4], 22.2% and -24.2% and -21.7%; in test [5], 26.2% and 9.35% and -27%; in test [6] it was 5.3% and -2.15% and -45.4%.
For `COc1ccc2nc3ccccc3nc2c1` (tested in a mixture with another compound), the growth inhibition was 30.2% in test [1]; 35.2% in test [2]; 27.2% in test [3]; 19.6% in test [4]; 24.1% in test [5]; 30.8% in test [6].
In the case of `C1OCN2CSCC12` (stereo not drawn), the growth inhibition was 4% in test [1]; 28.8% in test [2]; 30.4% in test [3]; 5.35% in test [4]; 27.9% in test [5]; 31.8% in test [6].
`O=NNc1ccc(Br)cn1`: the growth inhibition in test [1] was -2.7%; in test [2], -6.25%; in test [3], 5.7%; in test [4], -0.85%; in test [5], -0.35%; in test [6] it was 4.2%.
Turning to `C=CC[As](=O)(O)c1ccccc1Cl`, the growth inhibition in test [1] was 96% (active); in test [2], 99.5% (active); in test [3], 99.5% (active); in test [4], 84.2% (active); in test [5] it was 98.3% (active); in test [6] it was 99% (active).
Take `CC1CC2CCC1(CO)CN2` (stereo not drawn): the growth inhibition in test [1] is -0.45%; in test [2], 2.3%; in test [3], 0.1%; in test [4], 4.65%; in test [5] it was 0.85%; in test [6], 3.9%.
Consider `Nc1nc(N)c2cnnn2n1`, for which the growth inhibition in test [1] is 18.1%; in test [2], -13.2%; in test [3] it was 17.3%; in test [4], 11.9%; in test [5], 4.05%; in test [6] it was 20.8%.
Take `O=C(O)C(CSC(c1ccccc1)c1ccccc1)N1C(=O)c2ccccc2C1=O` (stereo not drawn): the growth inhibition was 47.9% in test [1]; 36.4% in test [2]; 46.4% in test [3]; 43.3% in test [4]; 29.1% in test [5]; 44.7% in test [6].
In the case of `CCOP(=O)(OCC)C1CCC(=O)O1` (stereo not drawn), the growth inhibition is -14.2% in test [1]; -20.2% in test [2]; -14% in test [3]; 12.4% in test [4]; 10.6% in test [5]; 10.6% in test [6].
As to `Cc1cc(N(CCCl)CCCl)ccc1CN1CCCN(Cc2ccc(N(CCCl)CCCl)cc2C)C1c1cc(O)cc(Br)c1`, the growth inhibition in test [1] was 43%; in test [2], 24.5%; in test [3], 35.4%; in test [4], -2.55%; in test [5], 9.3%; in test [6] it was 37.9%.
As to `CNCC(=O)c1ccc(O)c(O)c1`, the growth inhibition in test [1] was 2.4%; in test [2] it was -10.1%; in test [3], -30.6%; in test [4] it was -9.35%; in test [5], -38.9%; in test [6], -6.75%.
In the case of `O=[N+]([O-])c1cc(Cl)ccc1Cl`, the growth inhibition in test [1] is 11.6% and 28.9%; in test [2], 4.4% and -26.1%; in test [3], 4.75% and -10.9%; in test [4], 3.95% and -47.9%; in test [5], -6.85% and -12.7%; in test [6], 0.35% and -8.7%.
Consider `CCc1cccc(C(C)C)c1NC(=O)C(=O)C1C(=O)NC(=O)NC1=O`, for which the growth inhibition was -40.1% in test [1]; -12.2% in test [2]; -9.45% in test [3]; 18.1% in test [4]; -10.6% in test [5]; -31.4% in test [6].
For `O=NN(CS(=O)(=O)O)c1ccccc1`, the growth inhibition in test [1] was -5.9%; in test [2] it was -3.05%; in test [3], -1.6%; in test [4], -29.2%; in test [5], 6.4%; in test [6], 0.4%.
In the case of `OC/C=C\c1ccc2c(c1)OCO2`, the growth inhibition in test [1] is -19.2%; in test [2] it was 14.2%; in test [3], 17.2%; in test [4], -9%; in test [5] it was -58.5%; in test [6], -32.5%.
Take `CC(C)CCCC(C)C1CCC2C3CC=C4CC(OC(=O)CN5CC5)CCC4(C)C3CCC12C` (stereo not drawn): the growth inhibition in test [1] was -0.3%; in test [2] it was -2.65%; in test [3], -4.85%; in test [4], -6.85%; in test [5] it was 18.8%; in test [6], 3.2%.
For the compound `FC(F)(F)c1ccc(Cl)c(NC2=NCCS2)c1`, the growth inhibition was 14.2% in test [1]; 24.8% in test [2]; 19.4% in test [3]; 11.2% in test [4]; 11% in test [5]; 20.2% in test [6].
For the compound `CCN1CCC(O)(c2ccccc2)C(C(=O)c2ccccc2)C1` (stereo not drawn), the growth inhibition in test [1] was 5.15%; in test [2], -17.1%; in test [3], 5.3%; in test [4] it was 20.7%; in test [5], -10.9%; in test [6], 16.4%.

Source of the values: PubChem BioAssay (NCI).
